15 molecules from PubChem BioAssay (NCATS) can be followed below.

Results filed as inconclusive are left out. A call without a number means that no potency is given here. Calls of active or inactive are those of the source. Calls follow the shape of the dose curve; as a rule, active = well fitted cell-killing curve with a large enough effect; inconclusive = small, poorly fitted or top-dose-only effect, or effect the other way; inactive = no such curve, though single readings can be large or run the other way.
Potency is read from the fitted curve at half-maximal effect.

The assay in a line: Quantitative highthroughput screen to assess conditional lethalithy of NOMO1 cells grown in Human Plasma-Like Medium with dialyzed fetal bovine serum (HPLM+ds) (AID 1963878). Also: nearly all actives have a fitted effect of over 35% in size. As to conditions: NOMO1 AML cells in HPLM+ds, CellTiter-Glo viability, 48 h; series mostly up to 45.8 µM. In outline: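 Each medium arm—HPLM with 10% dialyzed FBS, or RPMI1640 with 5 mM glucose and 10% untreated or dialyzed FBS—was screened against an 11-point, 3-fold compound titration for 48 h at 37 °C, with CellTiter-Glo luminescence as endpoint.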
In the case of `COc1cc2c(Oc3ccc(NC(=O)C4(C(=O)Nc5ccc(F)cc5)CC4)cc3F)ccnc2cc1OCCCN1CCOCC1`, the Potency is 13.2 µM (active).
The entry for `Oc1ccc2ccccc2c1SSc1c(O)ccc2ccccc12` is “inactive”.
Regarding `Cc1ccc(S(=O)(=O)Nc2nc3ccccc3nc2Nc2ccc3nsnc3c2)cc1`, the Potency is 1.02 µM (active).
Consider `Cc1cc(O)c2c(c1)C(=O)c1cccc(O)c1C2=O`, for which the Potency was 20.9 µM (active).
`O=C1N(c2ccccc2)c2ccccc2C1(Cc1ccncc1)Cc1ccncc1`: the Potency entry was “inactive”.
Under `O=C(NCCCNc1nc(Nc2cccc(NC(=O)N3CCCC3)c2)ncc1I)c1cccs1` stands “inactive”; under `NS(=O)(=O)c1cc(Cl)c(Cl)c(S(N)(=O)=O)c1`, “inactive”; under `CCc1cccc2c3c([nH]c12)C(CC)(CC(=O)O)OCC3` (stereo not given), “inactive”.
As for `CCC(=O)N[C@H]1CC[C@H](C(=O)N(C)c2ccc(-c3nc4ccccc4o3)cc2)C1`, the Potency result was “inactive”.
Under `CC(C)C[C@@H](N)[C@H](O)C(=O)N[C@H](C(=O)N[C@H](C(=O)N[C@@H](CC(=O)O)C(=O)O)C(C)C)C(C)C` stands “inactive”; under `CN1CCN(CCCN2c3ccccc3Sc3ccc(C(F)(F)F)cc32)CC1`, 2.64 µM (active); under `Cc1c(C(=O)Nc2ccc(N3C[C@@H](C)O[C@@H](C)C3)nc2)cccc1-c1ccc(OC(F)(F)F)cc1`, 3.32 µM (active).
Under `CC(C)Oc1cc(Nc2nc(N[C@@H](C)c3ccc(F)cn3)ncc2Cl)[nH]n1` stands “inactive”.
Under `CCC(c1ccc(O)cc1)C(CC)c1ccc(O)cc1` (stereo not given) stands “inactive”; under `CC(C(=O)O)c1cccc(C(=O)c2ccccc2)c1` (stereo not given), “inactive”.
